The results in this text go back to PubChem BioAssay (NCI).

SMILES strings stand for the structures. “And” between values parts separate entries of the source, which are not always exact repeats. Equal values may be shown once. About 79,000 compounds went through this panel and 15% of them were active in at least one assay; those are over-represented in the sample as a whole. More than one record can exist for a structure, and the calls need not agree. The source made the active and inactive calls. Rule as the data show it: active = growth inhibition above about 70%; inactive = the rest.

The first assay can be described thus: NCI Yeast Anticancer Drug Screen. Data for the mec2-1 strain (AID 157). The following applies: S. cerevisiae mec2-1 strain, at 50.0 µM, stronger effect = higher value. Summed up:
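Mutant yeast (mec2-1) grown with compound; growth inhibition relative to vehicle control reported.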
Take `CS(=O)(=O)SCc1ccc([N+](=O)[O-])cc1`: the growth inhibition was 98% (active).
Same read-out and setting: the value for `Cc1csc(=S)n1OC(=O)NC1CCCCC1` was 94.2% (active).
Turning to `CCOc1ccc(NC(=O)C2=C(C)NC(C)=C(C(=O)Nc3ccc(OCC)cc3)C2c2cccc([N+](=O)[O-])c2)cc1`, the growth inhibition was 34.6% (inactive).
With `CC(C)(C)N=C(NO)c1ccccc1`, the growth inhibition was 2.9% (inactive).
The same measure, in the same setting: the value for `CCCCC/C(=C(\C#N)C(=O)OCC)c1ccccc1` was 28.4% (inactive); that for `O=C(NCCCl)Sc1ccc(Cl)cc1` was 99.3% (active).
On the same count and under the same terms, the value for `O=C1Nc2ccc(Br)cc2C1=Nc1ccc2c(c1)OCO2` was -5.95% (inactive); that for `CCC(C)OC(=O)Nc1ccc(C)c(NC(=O)OC(C)CC)c1` (stereo not drawn) was 76% (active).
The same measure, in the same setting: the value for `O=C(O)c1cc2ccc(Cl)cc2c(O)c1C1=CCCCC1` was 69.1% (inactive); that for `CN(C)Cc1cc(N=Nc2ccc(Cl)cc2)ccc1OC(=O)c1ccccc1` was 97.2% (active).
As for `CN1CCN(C(=O)/C=C/C(=O)c2ccccc2)CC1`, the growth inhibition was 95% (active).
In the case of `CCCC/C=C/C(C)(C(=O)OCC)C(=O)OCC`, the growth inhibition is 26.9% (inactive).
For the compound `Cc1nc(-c2cc3cc([N+](=O)[O-])ccc3oc2=O)cs1`, the growth inhibition is 94.2% (active).
Regarding `Cc1nc2ccccc2nc1NNc1ccccc1`, the growth inhibition is 41.6% (inactive).
The same measure, in the same setting: the value for `CN(C)[C@@H]1C(=O)C(C(N)=O)=C(O)[C@@]2(O)C(=O)C3=C(O)c4c(O)cccc4C[C@H]3C[C@@H]12` was 91% (active); that for `COc1ccc(NC(=O)CC2SC(=Nc3ccccc3C)NC2=O)c([N+](=O)[O-])c1` (stereo not drawn) was 72.2% (active).
Consider `COc1cc(O)c2c(c1O)C(=O)c1cc(C)ncc1C2=O`, for which the growth inhibition is 23.2% (inactive).
For the compound `CSc1nnc(SC)nn1`, the growth inhibition is 77.8% (active).
On to `COc1cc(/C=C2\CCC/C(=C\c3ccc(O)c(OC)c3)C2=O)ccc1O`, for which the growth inhibition was -13.1% (inactive) and 63.1% (inactive).
Turning to `CN(C)CCNC(=O)c1cccc2cc([N+](=O)[O-])ccc12`, the growth inhibition was 82.7% (active).
In the case of `CCC(C)(C)c1ccc(Oc2cccc(C(=O)O)c2)cc1`, the growth inhibition is 78.8% (active).
On the same count and under the same terms, the value for `CCCCCCSc1ncnc2[nH]ncc12` was 76.5% (active).
`CC(=O)Nc1ccc(/C=C/[N+](=O)[O-])cc1`: the growth inhibition was 53.4% (inactive).
Still for that read-out and setting: the value for `CCOC(=O)c1[nH]n(-c2ccccc2)c(=O)c1C=NC(=S)C(N)=S` was 90.7% (active); that for `CCCC(O)C1CC(C(C)C)CCC1C` (stereo not drawn) was 75.5% (active); that for `O=[n+]1c2ccccc2n([O-])c2cc(Br)ccc21` was 99.3% (active).
Regarding `CN(C)CCNC(=O)c1cccc2c1Oc1c(cccc1[N+](=O)[O-])O2`, the growth inhibition is 7.85% (inactive).
`Nc1ncc(-c2ccc(Br)cc2)s1`: the growth inhibition was 93% (active).
As for `Cc1cc2cc3cc(C)c(N)cc3nc2cc1N`, the growth inhibition is 75.5% (active).
On to `CC12C(=O)OC(=O)C(c3ccccc31)c1ccccc12`, for which the growth inhibition is 91% (active).
As to `c1ccc2c(OCC3CO3)cccc2c1` (stereo not drawn), the growth inhibition is 49.3% (inactive).
As for `CCOC(=N)c1ccc(O)c(OC)c1`, the growth inhibition is -9% (inactive).
As to `Nc1cc(N)c(N=Nc2cccc3c(S(=O)(=O)O)cccc23)cc1N=Nc1cc([N+](=O)[O-])ccc1O`, the growth inhibition is 4.9% (inactive).
As for `COC(=O)Oc1cc(Cl)c(Cl)cc1Cl`, the growth inhibition was 21.4% (inactive).
As for `O=C(O)C1CC(c2ccccc2)=NN1c1ccccc1` (stereo not drawn), the growth inhibition is 59.8% (inactive).
As to `COc1cc([C@@H]2c3cc4c(cc3[C@@H](Nc3ccc(NC(=O)c5cc([N+](=O)[O-])cn5C)cc3)[C@H]3COC(=O)[C@H]23)OCO4)cc(OC)c1O`, the growth inhibition was 67.5% (inactive) and 74.8% (active).
`O=C(O)c1ccccc1/C=N/N=C1c2ccccc2-c2ccccc21`: the growth inhibition was 61.4% (inactive).
With `O=C1CC(=O)c2ccccc21`, the growth inhibition is 46.3% (inactive).
Still for that read-out and setting: the value for `Nc1ncnc2c1ncn2C1OC(CO)CC1O` (stereo not drawn) was 88% (active) and -5.4% (inactive) and 76.5% (active).

Still in this assay, the particulars now being: S. cerevisiae mec2-1 strain, at 100.0 µM, stronger effect = higher value.
In the case of `CS(=O)(=O)SCc1ccc([N+](=O)[O-])cc1`, the growth inhibition was 97% (active).
Consider `Cc1csc(=S)n1OC(=O)NC1CCCCC1`, for which the growth inhibition was 95% (active).
The same measure, in the same setting: the value for `CCOc1ccc(NC(=O)C2=C(C)NC(C)=C(C(=O)Nc3ccc(OCC)cc3)C2c2cccc([N+](=O)[O-])c2)cc1` was 90% (active); that for `CC(C)(C)N=C(NO)c1ccccc1` was 53% (inactive); that for `CCCCC/C(=C(\C#N)C(=O)OCC)c1ccccc1` was 6% (inactive).
Still for that read-out and setting: the value for `O=C(NCCCl)Sc1ccc(Cl)cc1` was 85% (active); that for `O=C1Nc2ccc(Br)cc2C1=Nc1ccc2c(c1)OCO2` was -40% (inactive); that for `CCC(C)OC(=O)Nc1ccc(C)c(NC(=O)OC(C)CC)c1` (stereo not drawn) was 90% (active).
In the case of `O=C(O)c1cc2ccc(Cl)cc2c(O)c1C1=CCCCC1`, the growth inhibition is 69% (inactive).
For `CN(C)Cc1cc(N=Nc2ccc(Cl)cc2)ccc1OC(=O)c1ccccc1`, the growth inhibition is 42% (inactive).
On the same count and under the same terms, the value for `CN1CCN(C(=O)/C=C/C(=O)c2ccccc2)CC1` was 94% (active); that for `CCCC/C=C/C(C)(C(=O)OCC)C(=O)OCC` was 25% (inactive).
Consider `Cc1nc(-c2cc3cc([N+](=O)[O-])ccc3oc2=O)cs1`, for which the growth inhibition is 94% (active).
The same measure, in the same setting: the value for `Cc1nc2ccccc2nc1NNc1ccccc1` was 22% (inactive); that for `CN(C)[C@@H]1C(=O)C(C(N)=O)=C(O)[C@@]2(O)C(=O)C3=C(O)c4c(O)cccc4C[C@H]3C[C@@H]12` was 99% (active).
For the compound `COc1ccc(NC(=O)CC2SC(=Nc3ccccc3C)NC2=O)c([N+](=O)[O-])c1` (stereo not drawn), the growth inhibition was 97% (active).
Turning to `COc1cc(O)c2c(c1O)C(=O)c1cc(C)ncc1C2=O`, the growth inhibition is 23% (inactive).
With `CSc1nnc(SC)nn1`, the growth inhibition is 99% (active).
For `COc1cc(/C=C2\CCC/C(=C\c3ccc(O)c(OC)c3)C2=O)ccc1O`, the growth inhibition was 0% (inactive).
For `CN(C)CCNC(=O)c1cccc2cc([N+](=O)[O-])ccc12`, the growth inhibition was 93% (active).
In the case of `CCC(C)(C)c1ccc(Oc2cccc(C(=O)O)c2)cc1`, the growth inhibition is 96% (active).
Take `CCCCCCSc1ncnc2[nH]ncc12`: the growth inhibition is 0% (inactive).
Take `CC(=O)Nc1ccc(/C=C/[N+](=O)[O-])cc1`: the growth inhibition was 95% (active).
For the compound `CCOC(=O)c1[nH]n(-c2ccccc2)c(=O)c1C=NC(=S)C(N)=S`, the growth inhibition was 97% (active).
The same measure, in the same setting: the value for `CCCC(O)C1CC(C(C)C)CCC1C` (stereo not drawn) was 96% (active).
For the compound `O=[n+]1c2ccccc2n([O-])c2cc(Br)ccc21`, the growth inhibition is 98% (active).
Take `CN(C)CCNC(=O)c1cccc2c1Oc1c(cccc1[N+](=O)[O-])O2`: the growth inhibition is 56% (inactive).
Consider `Nc1ncc(-c2ccc(Br)cc2)s1`, for which the growth inhibition was 98% (active).
On the same count and under the same terms, the value for `Cc1cc2cc3cc(C)c(N)cc3nc2cc1N` was 97% (active); that for `CC12C(=O)OC(=O)C(c3ccccc31)c1ccccc12` was -2% (inactive).
As for `c1ccc2c(OCC3CO3)cccc2c1` (stereo not drawn), the growth inhibition is 91% (active).
Take `CCOC(=N)c1ccc(O)c(OC)c1`: the growth inhibition was 2% (inactive).
For the compound `Nc1cc(N)c(N=Nc2cccc3c(S(=O)(=O)O)cccc23)cc1N=Nc1cc([N+](=O)[O-])ccc1O`, the growth inhibition is 17% (inactive).
As to `COC(=O)Oc1cc(Cl)c(Cl)cc1Cl`, the growth inhibition is 8% (inactive).
For `O=C(O)C1CC(c2ccccc2)=NN1c1ccccc1` (stereo not drawn), the growth inhibition is 92% (active).
As for `COc1cc([C@@H]2c3cc4c(cc3[C@@H](Nc3ccc(NC(=O)c5cc([N+](=O)[O-])cn5C)cc3)[C@H]3COC(=O)[C@H]23)OCO4)cc(OC)c1O`, the growth inhibition is 74% (active).
Same read-out and setting: the value for `O=C(O)c1ccccc1/C=N/N=C1c2ccccc2-c2ccccc21` was 11% (inactive).
`O=C1CC(=O)c2ccccc21`: the growth inhibition is 40% (inactive).
As for `Nc1ncnc2c1ncn2C1OC(CO)CC1O` (stereo not drawn), the growth inhibition was 92% (active).
